Bioassay records (PubChem BioAssay)
Most compounds without a hit are left out; they make up all but 12% or so of the library.
Sm TGR block: qHTS Assay for the Inhibitors of Schistosoma Mansoni Peroxiredoxins. purified TGR, DTNB reduction, TNB absorbance 405 nm. AID 485364, 2010. actives 3% (n = 360,000). Potency, µM (doses to about 114 µM), usual class: inhibitors. Schistosoma mansoni thioredoxin glutathione reductase (TGR), Q962Y6; active means well fitted inhibition curve with a large enough effect; inconclusive means small, poorly fitted or top-dose-only effect; inactive means no such curve, though single readings can be large or run the other way; further: nearly all actives have a fitted effect of over 60% in size
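First, TGR (20 nM dispensed) and NADPH were mixed with compound. Second, a 15 min room-temperature incubation followed. Third, further NADPH and then DTNB were added to start the reaction. Finally, TNB absorbance was monitored kinetically.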
Shiga toxin inh: A qHTS for Small Molecule Inhibitors of Shiga Toxin; Vero cells, Shiga toxin protein synthesis inhibition reporter; inhibition, % at 38.7 µM; actives 9.2% (n = 290,000); in the data active means inhibition mostly above about 28%, no sharp cut-off; inactive means mostly below about 43%
FMDV inh: High Throughput Screening for Foot and Mouth Disease Virus Antivirals; AID 1159524, 2015; actives 1.2% (n = 410,000); FMDV antiviral cell-based qHTS; Potency, µM (series often up to 57.9 µM), hits mostly inhibitors; calls by dose curve; tested in HEK293T cells; further: read-out not given here; nearly all actives have a fitted effect of over 45% in size
CHX counter: Cycloheximide Counterscreen for Small Molecule Inhibitors of Shiga Toxin; cell reporter, cycloheximide protein synthesis inhibition counterscreen; max response, %; actives 12% (n = 300,000); in the data active means max response mostly above about 13%, no sharp cut-off; inactive means mostly below about 14%; further: read at 38.3 µM for the half of the compounds with a filed dose
Large screens that a line does not name were inactive.

O=C(COC(=O)CNC(=O)c1ccc(Cl)cc1Cl)Nc1cccc(S(=O)(=O)N2CCCC2)c1	Sm TGR block 50µM (no result: Shiga toxin inh, CHX counter)
N/C(=N\OC(=O)c1ccco1)c1cccc(Br)c1	Shiga toxin inh 154.1, CHX counter 39.9
Cc1cc2nc(-c3ccc(OCc4ccccc4F)cc3)cc(C(F)(F)F)n2n1	none (no result: Shiga toxin inh, CHX counter)
O=C(Nc1cc(N2CCCCC2)ncn1)c1ccc(F)cc1	CHX counter 26.1 (no result: Sm TGR block)
C/C=C(\C)C(=O)O[C@H]1C[C@@]2(C)CCC(C(C)C)C2(O)CC[C@@]1(C)O (stereo partly drawn)	none (no result: Sm TGR block, Shiga toxin inh, CHX counter)
CCn1c(=NC(=O)CS(=O)(=O)c2ccc(F)cc2)sc2cccc(OC)c21	FMDV inh inconclusive (no result: Shiga toxin inh, CHX counter)
COc1ccc(NC(=O)c2ccc(OC(F)F)cc2)cc1Cl	Shiga toxin inh active, CHX counter 47
CC(=O)Nc1ccc(OCc2ccc(S(=O)(=O)Cc3ccccc3)cc2)cc1	none (no result: Sm TGR block)
COC(=O)c1c(SCC(=O)Nc2ccccc2OC)[nH]c2ccccc2c1=O	none (no result: Shiga toxin inh, CHX counter)
O=c1cc(CNc2ccc(Br)cc2)nc2sccn12	Shiga toxin inh 56, CHX counter 28
C=CCn1c(SCN2C(=O)c3ccccc3C2=O)nc2ccc(Cl)cc2c1=O	FMDV inh 15.8µM
O=C(Nc1ccc(Cl)c(Cl)c1)Nc1nc(-c2ccccc2)cs1	none
CC(=O)Nc1nc(-c2ccc3c(c2)CCN3S(C)(=O)=O)cs1	Shiga toxin inh 67, CHX counter 18 (no result: Sm TGR block)
CCOC(=O)NNc1nncc2ccccc12	none (no result: Shiga toxin inh, CHX counter)
Nc1nc2ccccc2cc1-c1cccs1	Shiga toxin inh 94, CHX counter 61
CCCCS/C(=C(/C#N)C(N)=O)c1cc2c([nH]1)CCCC2	Sm TGR block 10µM
COC(=O)c1ccc(N/C(=N/S(=O)(=O)c2ccccc2)c2ccccc2)cc1	none
Cc1cc2nc(-c3ccc4c(c3)CCC4)ccn2n1	Shiga toxin inh 46.2, CHX counter 20.4
O=C(CSc1nnc(NC2CCCCC2)s1)Nc1ccc2c(c1)C(=O)c1ccccc1C2=O	Shiga toxin inh 66, CHX counter 42 (no result: Sm TGR block)
COc1ccc(Cl)cc1NC(=O)Cn1cc(S(=O)(=O)Cc2cccc(Cl)c2)c2ccccc21	none (no result: Shiga toxin inh, CHX counter)
Cc1cccnc1NC(=O)Nc1ccc(F)cc1	Shiga toxin inh 69
Cc1ccc(-c2cc(C(=O)N3CCN(c4ccc(F)cc4)CC3)c3ccccc3n2)o1	Sm TGR block 44.7µM, CHX counter 28.8
COc1ccc(OCC(=O)NCCc2c[nH]c3ccccc23)cc1	none
COc1cccc(NC(=O)c2ccc(CNS(=O)(=O)c3ccc4c(c3)C(C)(C)C(=O)N4C)cc2)c1	FMDV inh inconclusive (no result: Shiga toxin inh, CHX counter)
O=c1[nH]c(CN2CCN(Cc3ccc4c(c3)OCO4)CC2)nc2ccccc12	CHX counter 8.6
O=[N+]([O-])c1ccc(CSc2nnc(SCc3ccccc3)s2)cc1	none
CCOC1=C/C(=C/c2c(N)n3nc(-c4ccccc4)sc3nc2=O)C=CC1=O	none (no result: Sm TGR block)
Cc1cc(C)c2c(CC(=O)Nc3c(C(=O)c4ccc(F)cc4)oc4ccccc34)coc2c1	none (no result: Shiga toxin inh, CHX counter)
Cc1ccc(NS(=O)(=O)c2ccc(N3CCN(c4ccc(O)cc4)CC3)c([N+](=O)[O-])c2)c(C)c1	FMDV inh 28µM
Cn1c(=Nc2ccc(N3CCOCC3)cc2)ccc2ccccc21	none
COC(=O)/C(=C\Nc1ccccc1N)c1ncc(C(F)(F)F)cc1Cl	Shiga toxin inh 101, CHX counter 68
COc1ccc(S(=O)(=O)NCc2cccn2Cc2cc(C)ccc2C)cc1OC	none (no result: Shiga toxin inh, CHX counter)
O=C(Nc1nc2ccccc2s1)c1cc(-c2ccccc2)nn1-c1ccccc1	Shiga toxin inh 24, CHX counter 26
CCCC(C)NC(=O)c1ccc2[nH]c3c(c2c1)CC(C)CC3 (stereo not drawn)	CHX counter 28
CCOC(=O)c1c(C)[nH]c(C(=O)OCc2ccc(F)cc2)c1C	Shiga toxin inh 72, CHX counter 50
O=C(CCCCl)Nc1nc(-c2ccc3c(c2)OCCO3)cs1	Shiga toxin inh 70, CHX counter 31
CCS(=O)(=O)N1CC(=O)N(c2ccccc2C)C(C)(C(=O)NC2CCCCC2)C1 (stereo not drawn)	none (no result: Shiga toxin inh, CHX counter)
COc1ccc(-c2nc(CN3CCN(C(=O)c4ccco4)CC3)c(C)o2)c(F)c1	Sm TGR block 50µM
COc1ccccc1CNC(=O)CCc1c(C)nn(-c2ccc(N3CCCCC3)nn2)c1C	none (no result: Shiga toxin inh, CHX counter)
Fc1ccc2c(Cl)c(-c3nnc(-c4cccs4)o3)sc2c1	Shiga toxin inh 78, CHX counter 35
Cc1cccc(C)c1OCC(=O)Nc1ccc2c(c1)OCCO2	Shiga toxin inh 82
CCn1c2ccccc2c2cc(NC(=O)c3cccc(OC)c3)ccc21	Shiga toxin inh 95.3, CHX counter 19.6
COc1cc(C(=O)NCC(=O)Nc2c(C)cccc2C)ccc1OCc1ccccc1	none (no result: Shiga toxin inh, CHX counter)
CCOC(=O)N1CCC(NC(=O)CS(=O)Cc2nc(-c3ccc(Cl)cc3)oc2C)CC1 (stereo not drawn)	Sm TGR block 40µM, FMDV inh inconclusive
Cn1ccnc1Sc1cc(NCCCO)c([N+](=O)[O-])c2nonc12	Sm TGR block 0.708µM, FMDV inh 25.1µM
COc1ccccc1N1CCN(C(=O)CCC(=O)N2CCN(c3ccccc3OC)CC2)CC1	FMDV inh inconclusive
COc1ccccc1N1CCN(C(=O)CSc2ccccc2)CC1	Shiga toxin inh 65.1, CHX counter 26.8
COc1cc(O)c2c(=O)c(O)c(-c3ccc(O)c(O)c3)oc2c1	none (no result: Sm TGR block)
CC(=O)Nc1ccc(S(=O)(=O)NCc2cccn2Cc2cccc(C)c2)cc1	none (no result: Shiga toxin inh, CHX counter)
CCc1c(C)[nH]c2ccc(C)cc2c1=O	Shiga toxin inh 45.4, CHX counter 21.9
COc1ccc(-c2nc3ccccc3c(=O)[nH]2)cc1	Shiga toxin inh 55.7, CHX counter 43.3
O=C(Nc1ccccc1)N1CCCC1	none
Cc1cc(C)c(NC(=O)c2ccoc2C)c(C)c1	none
CCc1ccc(C2C(C(=O)Nc3ccccc3OC)=C(C)Nc3c(C(=O)Nc4ccc(C)cc4)cnn32)cc1 (stereo not drawn)	none (no result: Shiga toxin inh, CHX counter)
ClC1(Cl)CC1CSc1nc2ccccc2[nH]1 (stereo not drawn)	CHX counter 42
CCn1c(=O)sc2cc(NS(=O)(=O)c3ccc(F)c(C)c3)ccc21	none (no result: Shiga toxin inh, CHX counter)
COc1ccc(-c2cn(CCc3c[nH]c4ccccc34)nn2)cc1	CHX counter 7.4
C=CCN(c1ccc(C(=O)OC)cc1)S(=O)(=O)c1ccccc1	Shiga toxin inh 92, CHX counter 33
CCOc1ccc(CCNc2ncnc3onc(-c4ccc(F)cc4)c23)cc1OCC	FMDV inh inconclusive (no result: Shiga toxin inh, CHX counter)
Cc1ccc(-c2nnc(Cc3ccc([N+](=O)[O-])cc3)o2)cc1	Shiga toxin inh 69.1, CHX counter 56.4
COc1ccccc1N1C(=O)CC(Nc2ccc(N3CCOCC3)cc2)C1=O (stereo not drawn)	Sm TGR block 20µM
O=S(=O)(/N=C/c1ccccc1O)c1cccs1	none (no result: FMDV inh)
O=C(Cn1cc(S(=O)(=O)Cc2ccccc2Cl)c2ccccc21)Nc1ccc(F)cc1F	none (no result: Shiga toxin inh, CHX counter)
CC(C)n1c(SCC(=O)Nc2ccc(F)cc2)nc2c(oc3ccccc32)c1=O	none (no result: Shiga toxin inh, CHX counter)
CCOC(=O)c1ccc(NC(=O)c2ccc3c(c2)NC(=O)c2ccccc2S3)cc1	FMDV inh inconclusive (no result: Shiga toxin inh, CHX counter)
CCOC(=O)c1c(-c2ccc(C)o2)csc1NC(=O)CN1CCC(C(N)=O)CC1	Sm TGR block 14µM, FMDV inh inconclusive
Cc1cc2c(c(-c3ccc(Cl)cc3)c1)OC(CNC(=O)Cc1c(C)noc1C)C2 (stereo not drawn)	none (no result: Sm TGR block, Shiga toxin inh, CHX counter)
COc1ccccc1C(=O)Nc1nnc(-c2ccc(F)cc2)s1	none
